The compounds below were run on JAK2(JH1domain-catalytic). Details: concentration: 1 μM, replicates: in singlicate; n = 1.
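Further: KINOMEscan kinase panel screen.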

SMILES	%Inh
N#Cc1ccc(-c2cc(-c3c[nH]nc3-c3ccccn3)ccn2)cc1 [GW693028]	9%
CCc1ccnc(/C=C/c2n[nH]c3cc(Sc4ccccc4C(=O)NC)ccc23)c1	0%
Cc1cccc(-c2nc(Nc3ccc4ncsc4c3)c3ccccc3n2)n1 [GW867588]	0%
O=C1NC(=O)C(N2CCc3ccccc32)=C1c1cccc(Cl)c1 [SB-408010]	0%
NS(=O)(=O)c1cccc(-c2ccc3ncc(N4CCOCC4)nc3c2)c1 [GSK1535721]	0%
CN1c2ccc(CNc3ccc(F)cc3)cc2-c2c(cnn2C)S1(=O)=O	0%
Cn1ccc2ncnc(Oc3ccc(NC(=O)Nc4ccncc4)c(Cl)c3)c21	0%
COc1cc(Nc2nccc(N3CCC(NC(=O)c4cccc(NC(C)=O)c4)C3)n2)cc(OC)c1OC (stereo not drawn) [GSK1379754]	97.3%
CSc1ccc(-c2cc3ncnc(SCC(=O)O)c3s2)cc1	0%
CC(C)(C)n1cnc2c(N)ncnc21 [SKF-97359]	0%
Cc1nnc(-c2ccc(C)c(-c3ccc(C(=O)Nc4ccc(NS(C)(=O)=O)cc4)cc3)c2)o1 [GW702865]	0%
COc1ccc(S(=O)(=O)NC2CCN(c3cc(C)nc(Nc4cccc(C#N)c4)n3)CC2)cc1.O=C(O)C(F)(F)F [GSK1653539]	0%
Cc1c2ccc(N(C)c3ccnc(Nc4cccc(S(N)(=O)=O)c4)n3)cc2nn1Cc1ccccc1.Cl.Cl [GW787226]	31%
COc1cc2c(cc1OC[C@@H](O)CO)ncc1c3ccc(C#N)cc3[nH]c21	3%
O=C(NCCCN1CCOCC1)c1cccc(Nc2nccc(Nc3ccc(Oc4ccccc4)cc3)n2)c1 [GW663929]	82%
Cc1ccc(NC(=O)c2ccnc(N3CCN(C)CC3)c2)cc1-c1ccc(C(=O)NCC2CC2)cc1 [GW775604]	2%
O=C(Nc1n[nH]c2cc(-c3cccc(F)c3)ccc12)C1CC1 [SB-735464]	7%

SMILES	%Inh
COc1ccc(Nc2nccc(N3CCC(NC(=O)Nc4cccc(C(C)=O)c4)C3)n2)cc1 (stereo not drawn) [GSK1379731]	17%
COCCNC(=O)c1ccc(-c2cc(C(=O)NC3CC3)cc(F)c2C)cc1 [GW868318]	44%
COc1ccc(CNC(=O)NC2CCN(c3ccnc(Nc4ccc(OC)cc4)n3)C2)cc1 (stereo not drawn) [GSK1379727]	20%
Nc1nccc(-c2c(-c3ccc(F)cc3)ncn2C2CCN(CC(F)(F)F)CC2)n1 [SB-236560]	0%
O=C(NCCNc1ccnc(Nc2ccc(F)cc2)n1)Nc1ccccc1F [GSK1379880]	11%
O=C(Nc1cccc(-c2nn3ncccc3c2-c2ccnc(Nc3cccc(C(F)(F)F)c3)n2)c1)c1c(F)cccc1F [GSK299495]	0%
COc1ccc(Nc2ncc(C#N)c(Nc3ccccc3C(N)=O)n2)cc1N1CCN(C)CC1.Cl [GSK1558669]	99.1%
O=c1cc(N2CCOCC2)nc2n(Cc3cccc4ccccc34)ccn12 [GSK2333389]	17%
Fc1ccc(-c2ncn(CCCN3CCOCC3)c2-c2ccccn2)cc1 [SB-211742]	0%
CN1c2ccc(NCc3ccc(F)cc3)cc2-c2c(cnn2C)S1(=O)=O	1%
Nc1nc(-c2ccc3c(N)n[nH]c3c2)cc(N2CCCC2)n1 [GSK2227430]	0%
[2H]C([2H])(c1cccc(C(F)(F)F)c1C)n1ccn2c(=O)nc(N3CCOCC3)cc12 [GSK2336394]	0%
COc1cc2ncn(-c3cc(OCc4sccc4Cl)c(C(N)=O)s3)c2cc1OC [GSK448459]	2%
COc1cc2c(cc1OCCN1CCN(C)CC1)ncc1c3ccc(C#N)cc3[nH]c21	52%
Cc1nnc(-c2ccc3occ(-c4ccc(C(C)O)cc4)c3c2)o1 (stereo not drawn)	6%
Cn1cc(-c2ccc3c(c2)CCN3C(=O)Cc2ccccc2Cl)c2c(N)ncnc21 [GSK2608885]	0%

What follows are compounds tested on JAK3(JH1domain-catalytic). Details: concentration: 1 μM, replicates: in singlicate; n = 1.

SMILES	%Inh
N#Cc1ccc(-c2cc(-c3c[nH]nc3-c3ccccn3)ccn2)cc1 [GW693028]	0%
CCc1ccnc(/C=C/c2n[nH]c3cc(Sc4ccccc4C(=O)NC)ccc23)c1	0%
Cc1cccc(-c2nc(Nc3ccc4ncsc4c3)c3ccccc3n2)n1 [GW867588]	0%
O=C1NC(=O)C(N2CCc3ccccc32)=C1c1cccc(Cl)c1 [SB-408010]	0%
NS(=O)(=O)c1cccc(-c2ccc3ncc(N4CCOCC4)nc3c2)c1 [GSK1535721]	0%
CN1c2ccc(CNc3ccc(F)cc3)cc2-c2c(cnn2C)S1(=O)=O	0%
Cn1ccc2ncnc(Oc3ccc(NC(=O)Nc4ccncc4)c(Cl)c3)c21	0%
COc1cc(Nc2nccc(N3CCC(NC(=O)c4cccc(NC(C)=O)c4)C3)n2)cc(OC)c1OC (stereo not drawn) [GSK1379754]	0%
CSc1ccc(-c2cc3ncnc(SCC(=O)O)c3s2)cc1	0%
CC(C)(C)n1cnc2c(N)ncnc21 [SKF-97359]	18%
Cc1nnc(-c2ccc(C)c(-c3ccc(C(=O)Nc4ccc(NS(C)(=O)=O)cc4)cc3)c2)o1 [GW702865]	0%
COc1ccc(S(=O)(=O)NC2CCN(c3cc(C)nc(Nc4cccc(C#N)c4)n3)CC2)cc1.O=C(O)C(F)(F)F [GSK1653539]	0%
Cc1c2ccc(N(C)c3ccnc(Nc4cccc(S(N)(=O)=O)c4)n3)cc2nn1Cc1ccccc1.Cl.Cl [GW787226]	0%
COc1cc2c(cc1OC[C@@H](O)CO)ncc1c3ccc(C#N)cc3[nH]c21	59%
O=C(NCCCN1CCOCC1)c1cccc(Nc2nccc(Nc3ccc(Oc4ccccc4)cc3)n2)c1 [GW663929]	0%
Cc1ccc(NC(=O)c2ccnc(N3CCN(C)CC3)c2)cc1-c1ccc(C(=O)NCC2CC2)cc1 [GW775604]	0%
O=C(Nc1n[nH]c2cc(-c3cccc(F)c3)ccc12)C1CC1 [SB-735464]	0%

SMILES	%Inh
COc1ccc(Nc2nccc(N3CCC(NC(=O)Nc4cccc(C(C)=O)c4)C3)n2)cc1 (stereo not drawn) [GSK1379731]	0%
COCCNC(=O)c1ccc(-c2cc(C(=O)NC3CC3)cc(F)c2C)cc1 [GW868318]	0%
COc1ccc(CNC(=O)NC2CCN(c3ccnc(Nc4ccc(OC)cc4)n3)C2)cc1 (stereo not drawn) [GSK1379727]	0%
Nc1nccc(-c2c(-c3ccc(F)cc3)ncn2C2CCN(CC(F)(F)F)CC2)n1 [SB-236560]	29%
O=C(NCCNc1ccnc(Nc2ccc(F)cc2)n1)Nc1ccccc1F [GSK1379880]	0%
O=C(Nc1cccc(-c2nn3ncccc3c2-c2ccnc(Nc3cccc(C(F)(F)F)c3)n2)c1)c1c(F)cccc1F [GSK299495]	0%
COc1ccc(Nc2ncc(C#N)c(Nc3ccccc3C(N)=O)n2)cc1N1CCN(C)CC1.Cl [GSK1558669]	98.8%
O=c1cc(N2CCOCC2)nc2n(Cc3cccc4ccccc34)ccn12 [GSK2333389]	0%
Fc1ccc(-c2ncn(CCCN3CCOCC3)c2-c2ccccn2)cc1 [SB-211742]	0%
CN1c2ccc(NCc3ccc(F)cc3)cc2-c2c(cnn2C)S1(=O)=O	0%
Nc1nc(-c2ccc3c(N)n[nH]c3c2)cc(N2CCCC2)n1 [GSK2227430]	0%
[2H]C([2H])(c1cccc(C(F)(F)F)c1C)n1ccn2c(=O)nc(N3CCOCC3)cc12 [GSK2336394]	0%
COc1cc2ncn(-c3cc(OCc4sccc4Cl)c(C(N)=O)s3)c2cc1OC [GSK448459]	0%
COc1cc2c(cc1OCCN1CCN(C)CC1)ncc1c3ccc(C#N)cc3[nH]c21	93.4%
Cc1nnc(-c2ccc3occ(-c4ccc(C(C)O)cc4)c3c2)o1 (stereo not drawn)	9%
Cn1cc(-c2ccc3c(c2)CCN3C(=O)Cc2ccccc2Cl)c2c(N)ncnc21 [GSK2608885]	56%

— paper PMC5540273 (PLoS ONE, 2017)
